PubChem BioAssay
Calls of active or inactive are those of the source.

Tests used:
[1] = E. coli DRC41 culture turbidity changes, primary screen, E. coli filamentation inducer project, strain DRC41, OD650, 48 h (AID 1152);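 note: E. coli MC1000 strain DRC41 lacking acrAB efflux pump and sulA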; settings: E. coli DRC41 (acrAB sulA), higher = more signal, called active from +8 up or from −8 down
[2] = small-molecule binders of probe aLefty1, primary screen, biochemical, small-molecule microarray, 635/667 nm fluorescence (AID 1153); settings: higher = more signal;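 note: score merges spot fluorescence with signal-to-noise ratio from the scanned slide images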
[3] = PSAC antagonists in infected red cells, primary screen, cell-based, P. falciparum Indochina, OD700, 1 h (AID 1154); settings: P. falciparum Indochina infected RBC osmotic lysis, higher = more signal, called active from +8 up or from −8 down
[4] = PSAC antagonists in infected red cells, primary screen, cell-based, P. falciparum Indochina, OD700, 2 h (AID 1155);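 note: lysis reports solute entry through the parasite surface anion channel PSAC; channel blockers reduce lysis of infected cells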; settings: P. falciparum Indochina infected erythrocytes, osmotic lysis OD700; higher = more signal, called active from +8 up or from −8 down
[5] = osmotic lysis modulators in infected erythrocytes, primary screen, PSAC antagonist project, cell-based, P. falciparum Indochina, OD700, 3 h (AID 1156); settings: higher = more signal, called active from +8 up or from −8 down
[6] = PSAC antagonists in infected red cells, primary screen, cell-based, P. falciparum Indochina, OD700, 18 h (AID 1157); settings: P. falciparum Indochina infected erythrocytes, osmotic lysis OD700, 18 h; higher = more signal, called active from +8 up or from −8 down
[7] = modulators of S6 phosphorylation in cells, primary screen, cell-based, A549, cytoblot, luminescence, serum-stimulated (AID 1158); settings: A549 phospho-S6 cytoblot, 5 h, higher = more signal;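 note: serum-stimulated A549 lung adenocarcinoma cells; signal is phosphorylated S6 detected by cytoblot immunostaining with HRP secondary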
[8] = biological target: NADPH oxidase 2 (Homo sapiens) (UniProt P04839); assay: NOX2-dependent H2O2 signal modulators, primary screen, NOX inhibitor project, cell-based, HEK293-NOX2, PMA-stimulated, Amplex Red fluorescence (AID 1159); settings: 45 min, higher = more signal, called active from +8 up or from −8 down; note: test concentration not given here
NADPH oxidase 2 (Homo sapiens), sequence (P04839 whole entry, looked up): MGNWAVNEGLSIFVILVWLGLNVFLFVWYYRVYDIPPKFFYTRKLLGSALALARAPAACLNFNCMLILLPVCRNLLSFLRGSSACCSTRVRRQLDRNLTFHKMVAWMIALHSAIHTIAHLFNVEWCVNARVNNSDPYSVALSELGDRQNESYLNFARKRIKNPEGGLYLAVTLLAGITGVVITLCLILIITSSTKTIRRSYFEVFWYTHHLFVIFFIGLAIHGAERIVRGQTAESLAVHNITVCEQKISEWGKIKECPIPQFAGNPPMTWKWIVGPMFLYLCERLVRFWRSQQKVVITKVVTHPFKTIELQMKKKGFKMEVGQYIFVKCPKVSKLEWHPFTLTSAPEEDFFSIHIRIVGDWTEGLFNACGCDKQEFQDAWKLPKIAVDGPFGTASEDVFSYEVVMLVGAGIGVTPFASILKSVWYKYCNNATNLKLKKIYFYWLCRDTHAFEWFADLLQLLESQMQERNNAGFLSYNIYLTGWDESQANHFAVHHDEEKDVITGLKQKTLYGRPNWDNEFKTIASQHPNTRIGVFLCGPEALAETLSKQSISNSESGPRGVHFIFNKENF

[9] = biological target: NADPH oxidase 4 (Homo sapiens) (UniProt Q9NPH5); assay: NOX4-dependent H2O2 signal modulators, primary screen, NOX inhibitor project, cell-based, HEK293-NOX4, tetracycline-induced, Amplex Red fluorescence (AID 1160); settings: 45 min, higher = more signal, called active from +8 up or from −8 down
NADPH oxidase 4 (Homo sapiens), sequence (Q9NPH5 whole entry, looked up): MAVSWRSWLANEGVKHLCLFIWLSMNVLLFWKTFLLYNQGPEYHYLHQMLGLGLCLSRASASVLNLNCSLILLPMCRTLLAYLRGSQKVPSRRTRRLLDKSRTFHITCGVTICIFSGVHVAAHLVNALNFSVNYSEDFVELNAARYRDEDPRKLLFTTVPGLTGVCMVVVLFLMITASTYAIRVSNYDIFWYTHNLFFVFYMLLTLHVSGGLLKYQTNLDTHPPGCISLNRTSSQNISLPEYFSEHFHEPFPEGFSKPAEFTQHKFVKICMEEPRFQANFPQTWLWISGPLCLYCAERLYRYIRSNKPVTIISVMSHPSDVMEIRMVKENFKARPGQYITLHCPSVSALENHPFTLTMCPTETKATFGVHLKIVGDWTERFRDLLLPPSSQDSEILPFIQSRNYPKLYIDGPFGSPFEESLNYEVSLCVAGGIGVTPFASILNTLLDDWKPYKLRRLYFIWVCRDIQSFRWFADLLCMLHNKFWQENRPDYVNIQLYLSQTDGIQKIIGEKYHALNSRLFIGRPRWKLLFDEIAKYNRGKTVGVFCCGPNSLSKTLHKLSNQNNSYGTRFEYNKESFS

[10] = biological target: NADPH oxidase 5 (Homo sapiens) (UniProt Q96PH1); assay: NOX5-dependent H2O2 signal modulators, primary screen, NOX inhibitor project, cell-based, HEK293-NOX5, Amplex Red fluorescence (AID 1161); settings: HEK293-NOX5, ionomycin, 45 min, higher = more signal
NADPH oxidase 5 (Homo sapiens), sequence (Q96PH1 whole entry, looked up): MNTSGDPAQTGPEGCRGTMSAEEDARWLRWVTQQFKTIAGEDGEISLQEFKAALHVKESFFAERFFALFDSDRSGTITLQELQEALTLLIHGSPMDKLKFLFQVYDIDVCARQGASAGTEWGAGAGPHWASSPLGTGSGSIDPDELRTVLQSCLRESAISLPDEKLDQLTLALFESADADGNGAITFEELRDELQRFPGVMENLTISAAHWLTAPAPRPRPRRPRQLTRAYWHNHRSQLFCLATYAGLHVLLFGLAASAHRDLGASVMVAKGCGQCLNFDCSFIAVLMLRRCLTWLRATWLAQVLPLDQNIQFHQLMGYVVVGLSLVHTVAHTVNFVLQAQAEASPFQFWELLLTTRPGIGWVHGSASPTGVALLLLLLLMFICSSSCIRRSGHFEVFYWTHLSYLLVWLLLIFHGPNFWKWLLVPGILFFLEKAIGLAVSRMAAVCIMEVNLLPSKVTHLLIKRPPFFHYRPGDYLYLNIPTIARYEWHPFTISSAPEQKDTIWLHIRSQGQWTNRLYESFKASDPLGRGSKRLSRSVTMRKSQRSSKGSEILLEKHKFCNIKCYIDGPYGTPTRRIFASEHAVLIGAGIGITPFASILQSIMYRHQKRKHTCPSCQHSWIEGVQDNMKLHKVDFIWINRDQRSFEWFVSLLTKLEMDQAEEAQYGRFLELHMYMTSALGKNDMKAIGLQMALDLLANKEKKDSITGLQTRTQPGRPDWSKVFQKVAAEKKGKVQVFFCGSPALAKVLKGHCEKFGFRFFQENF

Compound	z-score [1]	composite z-score [2]	z-score [3]	z-score [4]	z-score [5]	z-score [6]	z-score [7]	z-score [8]	z-score [9]	z-score [10]
CCCN1C(=O)[C@@]2(CCS(=O)(=O)c3ccccc3)N=C(c3ccc(OCCCO)cc3)O[C@H]2c2ccccc21	0.33 (inactive)	0.498	34.1 (active)	32.4 (active)	1.93 (inactive)	3.19 (inactive)	0.43	-2.38 (inactive)	-0.683 (inactive)	-1.74
CCCC[C@@H]1C[C@H]1[C@@H](NC(=O)c1ccccc1)c1ccccc1C(F)(F)F	-0.94 (inactive)	0.747	-0.247 (inactive)	0.803 (inactive)	-0.429 (inactive)	0.422 (inactive)	0.807	0.566 (inactive)	-1.02 (inactive)	0.262
CCCC=C(CCC)[C@@H](NC(=O)c1ccccc1)c1ccccc1	-0.845 (inactive)	0.221	1.37 (inactive)	0.894 (inactive)	0.131 (inactive)	0.812 (inactive)	0.316	-0.523 (inactive)	0.304 (inactive)	0.895
[N-]=[N+]=NCc1ccccc1[C@H]1OC(c2ccc(OCCCO)cc2)=N[C@@]1(Cc1ccccc1N=[N+]=[N-])C(=O)NCc1ccccc1	-0.258 (inactive)	0.195	28.3 (active)	20.5 (active)	1.96 (inactive)	1.99 (inactive)	-0.0679	-0.627 (inactive)	0.522 (inactive)	-0.56
C=C[C@H](OC)[C@@H](OC(=O)Nc1ccc(SC)cc1)c1ccc(OC)c(O)c1	2 (inactive)	0.0004	18.9 (active)	2.11 (inactive)	-0.454 (inactive)	-1.02 (inactive)	0.738	-2.57 (inactive)	-1.35 (inactive)	-0.943
CCCCCCc1nc(-c2cc(C)c(OC)c(C)c2)cc2c1[Si](C(C)C)(C(C)C)O[C@H]2c1ccccc1	-0.548 (inactive)	-0.0989	1.31 (inactive)	-0.0446 (inactive)	1.06 (inactive)	0.0157 (inactive)	0.561	-0.313 (inactive)	-1.16 (inactive)	-2.07
O=C1C2C=CC(C(O)c3ccccc3)N(n3cnnc3)C2C(=O)N1Cc1ccccc1 (stereo not given)	-0.678 (inactive)	0.3	1.23 (inactive)	-0.137 (inactive)	-0.138 (inactive)	-1.55 (inactive)	0.591	0.569 (inactive)	-0.323 (inactive)	-0.324
COCCOC(=O)N1C(=O)[C@@]2(c3cc(C#CCNC(N)=O)ccc31)[C@H](c1ccc(OCCO)cc1)N1[C@H](c3ccccc3)[C@H](c3ccccc3)OC(=O)[C@H]1[C@@H]2C(=O)N1CCCCCCC1	1.92 (inactive)	1.16	1.96 (inactive)	0.568 (inactive)	0.465 (inactive)	-0.737 (inactive)	1.01	2.38 (inactive)	1.22 (inactive)	0.765
CC(C)[C@H]1NC(=O)[C@@]23C(=O)N[C@@H](Cc4ccccc4)C2[C@H](C)[C@@]2(C)O[C@H]2C3/C=C/C/C=C\CNC(=O)[C@H](C)NC1=O (stereo not given in full)	-0.629 (inactive)	-0.381	3.36 (inactive)	0.538 (inactive)	0.386 (inactive)	0.01 (inactive)	-0.221	0.813 (inactive)	-0.833 (inactive)	0.137
CCN1C(C)=C(C(=O)OC)[C@@H](c2ccccc2)N2C(=O)[C@](O)(C(=O)OC)[C@@H](c3ccccc3)C(C(=O)c3ccccc3)=C12	0.282 (inactive)	-0.142	1.78 (inactive)	0.489 (inactive)	1.16 (inactive)	0.978 (inactive)	1.3	0.6 (inactive)	0.828 (inactive)	-0.284
COC(=O)[C@@]1(Cc2ccc(OC)cc2)[C@H]2c3cc(C(=O)N(C)C)n(CCc4ccc(OC)c(Br)c4)c3C[C@H]2CN1C(=O)c1ccccc1	-1.52 (inactive)	1.61	3.73 (inactive)	1.39 (inactive)	0.307 (inactive)	1.35 (inactive)	-0.21	-0.052 (inactive)	0.493 (inactive)	0.527
